DT40 TDP1 no CPT – qHTS for Inhibitors of human tyrosyl-DNA phosphodiesterase 1 (TDP1): qHTS in cells in absence of CPT. DT40 Tdp1-/- hTDP1 cells, no CPT, ATP luminescence, 48 h. Potency, µM (series often up to 46.2 µM), without a hit: at the top dose activity change, negative = growth inhibition, actives largely listed as inhibitors. 420,000 compounds, 15% hits. AID 686978, 2013; further: potency means the concentration at half of the fitted maximal effect; nearly all actives have a fitted effect of over 55% in size
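Readout: luminescence from CellTiter-Glo after 30 min in the dark at RT. Cells: DT40 Tdp1-/- with stable hTDP1, 400/well. Exposure: compounds alone, ≥48 hr, 37 °C.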
DT40 TDP1 CPT – growth inhibition of DT40 Tdp1-/-;hTDP1 cells with camptothecin (screen for TDP1 inhibitors); chicken DT40 Tdp1-/-;hTDP1 cells + 20 nM CPT, ATP luminescence, 48 h; AID 686979; Potency, µM (highest dose often 46.2 µM), for inactives: at the highest dose activity change, negative = growth inhibition, most hits filed as inhibitors; 420,000 compounds, 12% hits; further: potency means the concentration at half of the fitted maximal effect; nearly all actives have a fitted effect of over 55% in size
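Cell growth measured by CellTiter-Glo luminescence after a minimum 48 h, 37 C compound exposure with 20 nM CPT in Tdp1-knockout DT40 cells stably expressing hTDP1, seeded 400/well; qHTS titration format.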
HT1080-NT tox – kills 2HG-producing HT-1080-NT fibrosarcoma cells. HT-1080-NT fibrosarcoma viability, CellTiter-Glo ATP luminescence, 48 h. AID 686970. 360,000 compounds, 1.6% hits. Potency, µM (series often up to 46.1 µM), inactives show top-dose activity, negative = less viability, most hits filed as cytotoxic;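 further: NT is the 2HG producing partner of a matched IDH1 knockdown line; potency means the concentration at half of the fitted maximal effect; 0% = DMSO-treated cells and -100% = media-only wells without cells; nearly all actives have a fitted effect of over 55% in size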
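Read-out is CellTiter-Glo luminescence after 10 minutes at room temperature, following 48 hours' compound treatment of HT-1080-NT cells (750 cells/well, RPMI, 5% FBS, 37 degrees C).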
HT1080 IDH1KD tx – toxicity to HT-1080 IDH1 knockdown cells (counter line); HT-1080 IDH1 knockdown viability, ATP luminescence, 48 h; 360,000 compounds, 2% hits; AID 686971; Potency, µM (highest dose often 46.1 µM), for inactives: at the highest dose activity, negative = toxicity, usual class: cytotoxic;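 further: potency means the concentration at half of the fitted maximal effect; 0% = DMSO wells and -100% = cell-free medium wells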
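Knockdown cells (IDH1KD HT-1080) received compounds 2 h after plating at 750 cells/well and were kept 48 h at 37 °C in 5% FBS RPMI. A CellTiter-Glo luminescence read gave % activity for curve fitting.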
IL1B secr inh – inhibitors of inflammasome signaling (IL-1 beta secretion) | THP-1 LPS/ATP IL-1B secretion, AlphaLISA, 16 h; hits give low values | activity change, % at 57.5 µM | 360,000 compounds, 4.7% hits | AID 743279; in the data active means activity change below about -50%; inconclusive means mostly about -30% to -49%
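Secreted IL-1B measured by AlphaLISA bead assay after 16 h compound exposure of THP-1 cells; compounds (final up to 57.5 uM) added 1 h before LPS (250 ng/mL) and ATP (1.25 mM) stimulation; lower signal means less secretion.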
Numbers without * were called inactive; ? = inconclusive; . = not tested or not shown. Most compounds without a hit are left out; they make up all but 19% or so of the library. Unless noted, the call rests on the fitted dose curve; in most records, active means well fitted curve in the direction sought with a large enough effect; inconclusive means small, poorly fitted or top-dose-only effect, or another doubt; inactive means no such curve, though single readings can be large; an effect the other way counts as inactive or inconclusive. Unless noted, on the % scale 0 is the no-effect control and ±100 the full control effect.

SMILES | DT40 TDP1 no CPT | DT40 TDP1 CPT | HT1080-NT tox | HT1080 IDH1KD tx | IL1B secr inh
C#CCNC(=O)C[C@@H]1C[C@@]2(C(=O)OCC)CCC=C2N(Cc2ccc(Cl)cc2Cl)C1=O | 23µM* | ? | ? | -17% | 11
CCc1c(C)nc2cc(-c3ccc(OC)cc3)[nH]n2c1=O | 15µM* | 21µM* | -2% | 7% | -6
Cc1cccc(NS(=O)(=O)c2ccc(C)c(C(=O)NCC(c3ccco3)N3CCCCC3)c2)c1 (stereo unspecified) | 18µM* | 21µM* | -3% | -3% | -3
CCc1cc2c(NCCC(=O)O)nc(C)nc2s1 | -11% | -4% | 1% | 3% | 57
CCc1cccc(C)c1NS(=O)(=O)c1ccc2c(c1)NC(=O)C(C)C(=O)N2 (stereo unspecified) | -4% | ? | . | . | .
CCCCC[C@H](C)N1C[C@H](COCc2ccccc2)Oc2cc(N3CC[C@H](O)C3)ccc2S1(=O)=O | ? | ? | ? | ? | -20
COc1ccccc1Cc1c(C(C)(C)C)nc2cc(C)c(Br)c(C)n12 | 16µM* | 26µM* | 16% | 12% | 67
CCN(C[C@H]1N[C@@](CC)(C(=O)OC)[C@H]2C(=O)N(Cc3ccccc3)C(=O)[C@@H]12)C(=O)Nc1ccc(C(F)(F)F)cc1 | 6.5µM* | -9% | 2% | 5% | -108*
COc1ccc(CCNC(=O)CCc2ccc(S(=O)(=O)NCC(C)C)cc2)cc1OC | -4% | -9% | -2% | -4% | 16
Cc1ccc(NC(=O)CC2=NC(=O)C(CC(=O)Nc3ccccc3F)S2)cc1 (stereo unspecified) | 18µM* | ? | 0% | -10% | -29
CCCc1nc2ccccc2n1Cc1ccccc1OC | ? | 2% | ? | -2% | -9
O=C(CCc1ccccc1)NC(NC(=S)Nc1ccc(Cl)cc1)C(Cl)(Cl)Cl (stereo unspecified) | 4.6µM* | 8.2µM* | ? | ? | -4
OC(CNCc1ccccc1)Cn1ccc2ccccc21 (stereo unspecified) | -8% | -19% | -3% | 1% | -50*
CCNC(=O)C1(C)CCCN(CCOc2ccc(Cl)cc2)C1 (stereo unspecified) | ? | ? | 13% | 0% | -10
COC(=O)c1cc(OC)c(OC)cc1NC(=O)c1cccc(OC)c1OC | 5.8µM* | ? | 2% | -1% | 55
CC(C(=O)Nc1ccccn1)(c1ccccc1)c1ccccc1 | 1% | -24% | -1% | -5% | -4
Cc1ccc(NC(=O)Nc2nc(-c3ccc(C)s3)cs2)cc1 | 12µM* | ? | -18% | -29% | -4

From PubChem BioAssay
